HSF1 inhib – HSF1 inhibition; NIH3T3-HGL HSE-luciferase, MG132-induced, luminescence 8 h; hits give low values; activity change, negative = inhibition, % at 7.5 µM (by protocol); actives 0.77% (n = 300,000); AID 2098;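 active means more than half of replicate wells show activity change below -50%, luminescence cut by over half; inconclusive means some wells, but at most half, below -50%; inactive means no replicate well below -50%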;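 further: luciferase reports HSF-1 transcriptional activity via heat shock element; 0% = median of DMSO wells and -100% = zero luminescence signal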
esBAF inh – SWI/SNF esBAF complex inhibition; reporter increase, % at 12.5 µM; actives 2% (n = 350,000); AID 602393; mouse ES cells, Bmi1-luciferase knock-in reporter, 24 h; 100% = twice the neutral-well signal; in the data active means activation above about 40%; inconclusive means no clear call, values can overlap the other calls;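 further: 0% = median of the plate's neutral control wells and 100% = double that signal; a rise in the Bmi1 reporter signal indicates esBAF inhibition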
MITF TRPM1 HTS – activators of MITF-driven TRPM1 promoter activity in SK-MEL-5 cells | SK-MEL-5 TRPM1-promoter luciferase, 24 h; % of positive control, neutral wells = 0 | activation, % at 12.5 µM | actives 0.75% (n = 300,000) | AID 588334;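 active means mean activation of at least 80% with every replicate also reaching 80%; inconclusive means mean reaches 80% but some replicate falls short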;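 further: 0% = neutral control wells and 100% = parthenolide positive control wells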
SMARCA2 activ – activators of SMARCA2 function; MG213 cells, MMTV-luciferase reporter, dexamethasone, overnight; activation, % at 9.1 µM; actives 1% (n = 370,000); AID 652017; in the data active means activation above about 7.8%;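 further: 0% = vehicle wells and 100% = reference activator wells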
HSF1 activator – increases HSF-1 driven luciferase reporter signal. actives 1.7% (n = 300,000). activation, % at 9 µM. NIH3T3-HGL HSF-1 luciferase reporter, MG132, 8 h; 100% = twice DMSO control signal. AID 504408;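 active means mean replicate activation of at least 50% with a set share of replicates each reaching 50%; inconclusive means only one of those two conditions met; inactive means mean below 50% and too few replicates reaching it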;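 further: 0% = median of the neutral control wells and 100% = twice that signal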
Wnt bcat act – activators of Wnt/beta-catenin signaling. Wnt/beta-catenin reporter cell assay, activator, plate reader. activation, % at 9.35 µM. actives 1.2% (n = 300,000); in the data active means activation above about 30%, passing the limit was not always enough; inconclusive means no clear call, values can overlap the other calls;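 further: 0% = neutral control wells and 100% = positive control wells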
SMARCA2 conf – confirmation of SMARCA2 (BRM) function activators; MG213 cells, MMTV-luciferase with dexamethasone, luminescence, overnight; MG213 cells expressing E1A, Rb sequestered; DMSO wells 0%, reference activator 100%; AID 652260; actives 30% (n = 3,500); activation, % at 9.1 µM; shares compounds with SMARCA2 activ;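 active means activation above its plate's cutoff, the mean activation of tested wells plus 3 SD, cut at about 7.9% in these data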
GAL4-VP16 Luc – GAL4-VP16 reporter activation counter-screen. HEK293 GAL4-VP16 pG5luc reporter, luciferase luminescence; scaled: DMSO wells 0%, SAHA wells 100%. actives 41% (n = 3,500). shares compounds with SMARCA2 activ. activation, % at 9.1 µM;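 active means activation above the solvent-only control well mean plus 3 SD, averaged across control plates, cut at about 5.2% in these data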
* marks the source's active call; other numbers are inactive results; ? = inconclusive; · = no result given. Rows were chosen to be rich in hits. Some 4.3% of all compounds tested hit in one or more screens of this group.

SMILES | HSF1 inhib | esBAF inh | MITF TRPM1 HTS | SMARCA2 activ | HSF1 activator | Wnt bcat act | SMARCA2 conf | GAL4-VP16 Luc
CCc1ccc(/C=C\C(=O)N2CCCC2)cc1 | 11 | 37 | 44 | -1 | 7 | 3 | · | ·
Cc1nn(Cc2c(F)c(F)c(F)c(F)c2F)c(C)c1NC(=O)c1ccc(COc2ccccc2Cl)cc1 | -17 | 9 | -4 | 2 | -26 | · | · | ·
COc1ccc(OCCN2CCC(C(=O)NC(c3ccc(F)cc3)c3ccc4ccccc4n3)CC2)cc1 (stereo unspecified) | · | 3 | · | 9.6* | · | -3 | -4 | -1
C[C@H](CO)N1C[C@H](C)[C@H](CN(C)C(=O)C2CCCCC2)Oc2ncc(-c3cccc(F)c3)cc2C1=O | · | -9 | · | · | · | · | · | ·
O=C(Cc1nc2ccccc2s1)c1ccc(O)cc1O | 3 | · | · | · | 29 | · | · | ·
Cc1cccc(NC(=S)NNC(=O)c2csc(C)c2)c1 | 20 | · | 65 | 9.2* | 39 | -2 | 8.0* | 7.5*
COc1ccccc1CN1C[C@@H](C)[C@@H](OC)CN(C)C(=O)c2cc(NC(C)=O)ccc2OC[C@@H]1C | · | -12 | · | · | · | · | · | ·
O=C(NCc1ccccc1)c1cccc(COc2ccc3c(c2)CCC3)c1 | -35 | · | -27 | 4 | -35 | · | · | ·
CN1C(=O)c2cc(NC(=O)c3ccc(F)cc3)ccc2OC[C@H]2O[C@H](CC(=O)O)CC[C@@H]21 | · | -2 | · | · | · | · | · | ·
CCc1noc(C)c1C(=O)NCCc1ccc(F)cc1 | -2 | · | 5 | 0 | 6 | -2 | · | ·
COc1ccc(OCC(=O)NC(=S)Nc2ccccc2F)cc1 | -5 | · | 1 | 9.8* | 26 | 0 | 2 | 1
O=C(Nc1ccc(F)cc1)N[C@@H]1C=C[C@@H](CC(=O)N2CCCCC2)O[C@H]1CO | · | 0 | · | · | · | · | · | ·
Oc1cccc(Nc2nc(O)c(/C=C3\C=Nc4ccccc43)s2)c1 | · | 59* | 47 | 11* | · | 35* | 15* | 6.5*
CC(C)NC(=O)N(C)C[C@@H]1OCCCC[C@@H](C)Oc2ccc(NC(=O)Nc3ccc4c(c3)OCO4)cc2C(=O)N([C@@H](C)CO)C[C@H]1C | · | -2 | · | · | · | · | · | ·
COc1ccc2nc(NC(=O)Nc3ccccc3OC)sc2c1 | 18 | · | 32 | 12* | 31 | 12 | 6 | 10*
O=C(N/N=C/C(Br)=C/c1ccccc1)C1CC1 | 47 | · | 18 | 9.6* | 47 | 6 | 10* | 5.6*
COc1cccc(CC(=O)Nc2ccc(S(=O)(=O)Nc3nccs3)cc2)c1 | · | 7 | -3 | 8.4* | · | -4 | -2 | 2
NC(=O)c1sc2nc3c(cc2c1N)CCCCCC3 | -6 | 46* | 74 | 11* | 16 | 7 | 0 | 2
CN(C)CCCNC(=O)C[C@H]1CC[C@@H]2[C@@H](COc3ccc(NC(=O)c4cccc(F)c4)cc3C(=O)N2C)O1 | · | 3 | · | · | · | · | · | ·
c1ccc(-c2nc3ccccc3nc2-c2ccc(CN3CCC(c4nc5ccccc5[nH]4)CC3)cc2)cc1 | · | · | · | 8.7* | · | -1 | 0 | 2
CCCN(C)C[C@@H]1Oc2ncc(-c3ccccc3)cc2C(=O)N([C@H](C)CO)C[C@H]1C | · | 1 | · | · | · | · | · | ·
C[C@H]1CN([C@@H](C)CO)C(=O)c2cc(NC(=O)C3CC3)ccc2O[C@H]1CN(C)C(=O)NC1CCCCC1 | · | 8 | · | · | · | · | · | ·
CC(C)n1nnnc1C1c2ccccc2C(=O)N1CCc1ccccc1F (stereo unspecified) | · | · | · | 8.8* | · | 1 | 5 | 7.4*
C=C(C)C(=O)Oc1ccc(N=Nc2ccc(C)cc2)ccc1=O | · | -41 | · | 19* | · | -4 | -1 | 9.1*
CC(=Nc1ccc(C)cc1C)c1sc2ccccc2c1O | 12 | · | 64 | 15* | 53* | 5 | 2 | 11*
SMILES | HSF1 inhib | esBAF inh | MITF TRPM1 HTS | SMARCA2 activ | HSF1 activator | Wnt bcat act | SMARCA2 conf | GAL4-VP16 Luc
COc1ccc(CCn2c(SCCN3CCCCC3)nc3ccccc3c2=O)cc1OC | -4 | -8 | 17 | 13* | -3 | -1 | 2 | 2
COc1ccc(NC(=O)Nc2ccc3c(c2)C(=O)N([C@@H](C)CO)C[C@@H](C)[C@@H](CN(C)C(=O)Nc2c(C)noc2C)OCCCC[C@@H](C)O3)cc1 | · | -1 | · | · | · | · | · | ·
Cc1ccc2nc(SCCCCOc3ccccc3)[nH]c2c1 | 19 | 2 | 4 | · | 18 | · | · | ·
Nc1c(C(=O)C2CC2)sc2nc3c(cc12)CCC3 | 28 | · | 117* | 8.5* | 26 | 8 | 13* | 9.7*
COc1ccccc1CC(=O)N1CCC(CCC(=O)NC2CC2)CC1 | 0 | -4 | 10 | 8.8* | -2 | -1 | -3 | 1
COCC(=O)N(C)C[C@H]1Oc2cc(-c3ccncc3)ccc2S(=O)(=O)N([C@@H](C)CO)C[C@H]1C | · | 0 | · | · | · | · | · | ·
O=C(NC(=S)Nc1cccnc1Cl)c1ccc(Cl)cc1 | 7 | ? | 34 | 9.9* | 26 | 36* | 3 | 8.9*
O=C1/C(=C/c2ccc(O)c(O)c2)Oc2cc(O)ccc21 | · | 28 | 79 | 5 | · | 6 | · | ·
Cc1ccc(Oc2nnc(-c3ccccc3)c3ccccc23)cc1 | 9 | 8 | 22 | -2 | 27 | 0 | · | ·
C[C@@H]1CN([C@H](C)CO)S(=O)(=O)c2ccc(C#CC3CC3)cc2O[C@H]1CN(C)C(=O)c1cccnc1 | · | 7 | · | · | · | · | · | ·
O=C(Nc1ccc(F)cc1F)Nc1ccc(F)cc1F | 6 | · | 26 | 1 | 34 | ? | · | ·
CCOC(=O)c1c(C)[nH]c(N=Nc2ccc(OC)cc2)c1C | 23 | · | 129* | 9.3* | 37 | 54* | 4 | 7.7*
Cc1ccc(/C=C/C2=NN(C)C(=O)CC2)cc1 | 8 | 38 | 63 | 8.3* | ? | 15 | 6 | 6.6*
CCN(CC)CCNC(=O)C(Cl)=C1C(Cl)=C(Cl)C(Cl)=C1Cl | · | -5 | -12 | 10* | · | -3 | 21* | 2
O=C(Nc1ccccc1)C1=C(O)CC(c2ccco2)CC1=Nc1ccccc1 (stereo unspecified) | -7 | -4 | 10 | -2 | -9 | · | · | ·
O=C(C[C@@H]1CC[C@@H](NC(=O)CCN2CCCCC2)[C@@H](CO)O1)NCc1ccc(Cl)c(Cl)c1 | · | -4 | · | · | · | · | · | ·
CC(C)(C)NC(=O)NC(=O)COc1ccccc1C#N | 3 | 40 | 121* | 9.7* | 1 | 40* | 3 | 12*
Cc1noc(C)c1NC(=O)N(C)C[C@H]1Oc2c(NS(=O)(=O)c3ccc(Cl)cc3)cccc2C(=O)N([C@H](C)CO)C[C@H]1C | · | -4 | · | · | · | · | · | ·

From PubChem
